# Screening data as filed in PubChem.
# The list is not random: actives were taken first. Their share in the collection is about 9.3%.
# ELG1 DNA repair: qHTS screen for small molecules that inhibit ELG1-dependent DNA repair in human embryonic kidney (HEK293T) cells expressing luciferase-tagged ELG1; Potency, µM (titrated, usually from 46.1 µM), without a hit: at the highest dose activity change, negative = inhibition, most hits filed as inhibitors; AID 504467, 2011; actives 2.3% (n = 330,000); HEK293T ELG1-luciferase reporter, luminescence, 16 h; DNA damage induced by 5-fluorouridine; also: % is scaled to controls: 0 for no effect and ±100 for the full control effect; nearly all actives have a fitted effect of over 55% in size
#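 DMSO vehicle served as the neutral condition. Each well held 2,000 cells given 5-fluorouridine plus compound; after 16 hr at 37 °C/5% CO2, ONE-Glo was added and luciferase measured 30 min later.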
# Rab9 promoter act: qHTS Assay for Rab9 Promoter Activators | Potency, µM (titrated, usually from 9.22 µM), without a hit: top-dose activation, negative = inhibition, hits mostly activators | AID 485297, 2010 | Huh7 Rab9 promoter-luciferase reporter, luminescence, 24 h | actives 2.8% (n = 320,000); also: % of control where 0% means no effect; nearly all actives have a fitted effect of over 60% in size
#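 Measured in stably transfected Huh7 cells bearing a Rab9 promoter–luciferase construct: 24 h compound treatment at 37 °C, followed by luminescence detection.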
# SMN2 splice up: qHTS Assay for Enhancers of SMN2 Splice Variant Expression; HEK293 SMN2-luciferase splicing reporter, luminescence, 30-36 h; Potency, µM (highest dose often 46.1 µM), inactives show at the top dose activity change, positive = activation, usual class: activators; actives 2.8% (n = 210,000); also: % of control where 0% means no effect; nearly all actives have a fitted effect of over 55% in size
#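 qHTS luciferase splicing reporter: luminescence rises when SMN2 exon 7 is included in transfected HEK293 cells. Compound exposure lasted 30-36 h at 37C, with 4.5 mM final sodium butyrate as control, followed by a ONE-Glo read.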
# NPC1 promoter act: qHTS Assay for NPC1 Promoter Activators | Huh7 NPC1 promoter luciferase reporter, 24 h | Potency, µM (top dose mostly 9.22 µM), for inactives: top-dose activation, most hits filed as activators | actives 2.4% (n = 320,000); also: % of control where 0% means no effect; nearly all actives have a fitted effect of over 60% in size
#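 NPC1 promoter–luciferase Huh7 cells; 24 h compound; luminescence.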
# ELG1 genotox: qHTS screen for small molecules that induce genotoxicity in human embryonic kidney (HEK293T) cells expressing luciferase-tagged ELG1; Potency, µM (titrated, usually from 46 µM), inactives show top-dose activity change, positive = activation, hits mostly activators; HEK293T ELG1-luciferase reporter, luminescence, 16 h; actives 1.3% (n = 330,000); also: % of control where 0% means no effect; nearly all actives have a fitted effect of over 60% in size
#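 HEK293T cells expressing luciferase-tagged ELG1 were exposed to compound or DMSO vehicle for 16 hr at 37 °C and 5% CO2. Luciferase activity was then measured with ONE-Glo after 30 min at room temperature.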
# FLuc modulator: qHTS profiling assay for firefly luciferase inhibitor/activator using purifed enzyme and Km concentrations of substrates (counterscreen for miR-21 project); purified FLuc, Km substrates, luminescence inhibition; Luciferin 4-monooxygenase (Photinus pyralis), P08659; Potency, µM (titrated, usually from 57.5 µM), inactives show at the highest dose activity change, negative = inhibition, actives largely listed as inhibitors; actives 6.9% (n = 360,000); AID 588342, 2011;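 also: plate controls were vehicle for no effect and reference inhibitor for full effect; nearly all actives have a fitted effect of over 55% in size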
# Target sequence (P08659 whole entry, looked up): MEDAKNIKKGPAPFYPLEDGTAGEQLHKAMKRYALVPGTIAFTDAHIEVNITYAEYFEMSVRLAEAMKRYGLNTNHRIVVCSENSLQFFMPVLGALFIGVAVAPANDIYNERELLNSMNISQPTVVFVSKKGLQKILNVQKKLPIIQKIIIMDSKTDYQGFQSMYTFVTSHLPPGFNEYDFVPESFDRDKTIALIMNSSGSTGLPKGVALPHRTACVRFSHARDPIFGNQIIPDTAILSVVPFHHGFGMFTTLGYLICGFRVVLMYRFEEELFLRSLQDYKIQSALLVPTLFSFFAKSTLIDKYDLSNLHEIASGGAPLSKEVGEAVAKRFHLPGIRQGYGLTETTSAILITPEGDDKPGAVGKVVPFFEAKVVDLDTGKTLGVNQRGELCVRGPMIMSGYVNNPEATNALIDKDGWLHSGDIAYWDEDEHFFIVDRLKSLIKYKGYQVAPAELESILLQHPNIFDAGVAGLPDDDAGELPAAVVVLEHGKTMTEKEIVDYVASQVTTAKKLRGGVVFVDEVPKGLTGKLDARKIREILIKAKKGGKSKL
#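 Purified P. pyralis luciferase, 10 nM final, with Km-level 10 uM D-luciferin and 10 uM ATP in 50 mM Tris acetate pH 7.5, 10 mM Mg acetate, 0.01% Tween-20, 0.05% BSA; 6-point qHTS titration about 60 µM downward; luminescence read.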
# The depositor's hits bear a star; ? = inconclusive; nt = no result shown. Calls follow the shape of the dose curve; as a rule, active = well fitted curve in the direction sought with a large enough effect; inconclusive = small, poorly fitted or top-dose-only effect, or another doubt; inactive = no such curve, though single readings can be large; an effect the other way counts as inactive or inconclusive. Potency is read from the fitted curve at half-maximal effect.
SMILES,ELG1 DNA repair,Rab9 promoter act,SMN2 splice up,NPC1 promoter act,ELG1 genotox,FLuc modulator
NC(=O)C1CC12c1ccccc1-c1ccccc12 (stereo unspecified),-0.5%,4.3%,nt,2.1%,-4.3%,5.5%
O=C(N/N=C/c1ccccn1)c1cccs1,-7.5%,7.3%,-44.9%,5.5%,?,19µM*
CCN(C(=O)CSc1n[nH]c(-c2cc(Cl)ccc2OC)n1)C1CCS(=O)(=O)C1 (stereo unspecified),4.7%,-1.3%,nt,1.0%,9.0%,0.3%
c1ccc(-n2nnc(-c3cccnc3)n2)cc1,?,2.82µM*,nt,3.98µM*,?,13.5µM*
Cc1ccc(Cl)cc1NC(=O)CCCn1c(=O)c2cccn2c2ccccc21,nt,nt,nt,nt,nt,12µM*
O=C1C2C3C=CC(C4CC34)C2C(=O)N1/N=C/c1ccc([N+](=O)[O-])s1 (stereo unspecified),?,?,15.9%,?,8.9%,-20.2%
Cc1ccc(C2(C)NC(=O)N(CC(=O)NNC(=O)c3ccccc3F)C2=O)cc1 (stereo unspecified),3.1%,10.9%,nt,1.2%,19.0%,-0.2%
COc1ccc(Cl)cc1NC(=O)CN(C)C(=O)CCNC(=O)c1ccccc1OC,4.0%,-2.1%,nt,-0.5%,1.8%,0.0%
Cc1cccc(NC(=S)NNC(=O)c2ccc3c(c2)OCO3)c1,?,1.78µM*,12.6µM*,?,?,4.78µM*
COc1cccc(NC(=O)Cn2nnc(C(=O)NCc3ccc4c(c3)OCO4)c2N)c1,9.6%,-0.5%,nt,0.9%,2.6%,0.3%
CCOc1cccc(/C=N/NC(=O)c2cc(-c3cccn3C)n[nH]2)c1O,?,-52.4%,nt,-35.0%,?,15.1µM*
CCn1c2ccccc2c2nc3ccccc3nc21,-1.0%,-4.0%,-29.1%,?,1.4%,?
CC(C)c1ccc(NC(=O)c2cnc3sc(N4CCOCC4)nn3c2=O)cc1,nt,nt,nt,nt,nt,1.9µM*
COc1cc(-c2nc3n(c(=O)c2C#N)CCS3)cc(OC)c1OC,-2.0%,0.6%,nt,0.4%,-2.4%,-1.4%
Cc1ccc(C(=O)CSc2nnc3c4ccccc4nc(C(C)(C)C)n23)cc1,16.4µM*,-17.2%,-16.0%,-25.4%,-3.2%,2.3%
O=C(Nc1ccccc1)C1=C[C@@H](C2CC2)C[C@@H](OCCCCO)O1,?,1.0%,nt,0.0%,?,16.9µM*
Cc1nnc(SCc2nc3ccccc3s2)n1N,?,-28.7%,nt,10.6%,13µM*,9.53µM*
Fc1ccccc1NC(=S)N1CCN(Cc2ccccc2)CC1,4.7%,-5.6%,-21.0%,-2.0%,1.0%,-10.0%
CCCCNC(=S)Nc1ccc(-c2nc3ccc(C)cc3s2)cc1,?,2.82µM*,3.55µM*,3.55µM*,4.61µM*,1.69µM*
COc1cc(-c2nc(Cn3nnc(C(=O)Nc4ccccc4)c3C)c(C)o2)cc(OC)c1OC,nt,nt,-4.3%,nt,nt,-10.9%
Cc1cccc(/C=N\NC(=O)c2ccc(Cl)cc2)c1O,?,?,nt,-22.0%,?,1.51µM*
COc1cc(N)c(Cl)cc1C(=O)OCC(=O)Nc1ccc(N2CCOCC2)cc1,?,nt,nt,nt,-2.2%,nt
CC(=O)Nc1cccc(C(=O)/C=C/c2ccc(F)cc2)c1,?,-0.4%,-11.5%,2.3%,?,19µM*
Cc1ccc(-n2ncc3c(NCc4ccccc4)ncnc32)cc1C,nt,nt,nt,nt,nt,21.3µM*
O=C(c1cccc(F)c1)N1CCN(C(=O)c2cc(-c3ccc(Cl)cc3Cl)on2)CC1,?,-3.1%,nt,0.5%,-5.2%,10.7µM*
SMILES,ELG1 DNA repair,Rab9 promoter act,SMN2 splice up,NPC1 promoter act,ELG1 genotox,FLuc modulator
Cc1ccc(-n2ncc3c(=O)n(CC(=O)OCc4ccccc4)cnc32)cc1,?,17.7%,-7.8%,7.3%,7.9%,?
COc1ccc(OC)c(Nc2nn3c(=O)c4ccccc4nc3s2)c1,nt,nt,nt,nt,nt,-3.5%
Cc1ccc(Cn2ccc(C3CC3)n2)cc1,?,?,?,?,23.6%,16.9µM*
Cc1ccc(NC(=O)CSCc2ccco2)cc1,?,3.98µM*,12.6µM*,?,?,15.1µM*
COc1ccc(/C=C/C(=O)c2ccc(O)cc2)cc1,?,?,nt,10.5%,?,3.38µM*
Cc1nc2oc(C(=O)c3ccc(Br)cc3)c(N)c2c2c1COC(C)(C)C2,10.4%,6.4%,nt,-0.1%,1.4%,-4.0%
COc1ccc(OCc2cc(C(=O)N3CCN(CC(=O)N(C)C)CC3)no2)c(Cl)c1,0.0%,8.2%,nt,-1.4%,6.0%,-18.9%
Fc1ccccc1Nc1nc(N2CCOCC2)nc(N2CCOCC2)n1,5.8µM*,-1.1%,nt,0.9%,-5.7%,-0.5%
CCc1nnc(SCC(=O)Nc2ccccc2Cl)nc1CC,0.0%,-9.4%,nt,-4.1%,-6.7%,7.4%
COc1cc(NC(=O)c2ccccn2)cc(OC)c1OC,?,-3.9%,-13.5%,0.9%,4.1%,4.3%
COc1ccc(-c2nn(-c3ccccc3)cc2C(=O)N2CCN(C(=O)c3ccco3)CC2)cc1,?,nt,nt,nt,-3.0%,nt
COc1cc(NC(=O)c2ccnc(N)c2)cc(C(=O)Nc2cccc(C(F)(F)F)c2)c1,13.5%,-2.7%,nt,-8.0%,0.5%,19µM*
CCOC(=O)c1c(C)[nH]c(N=Nc2cccc(C)c2)c1C,?,2.82µM*,7.94µM*,1.78µM*,2.51µM*,7.57µM*
CSc1nc(C)cc(SCC(=O)N/N=C/c2ccccc2)n1,1.4%,-13.7%,-21.5%,-0.1%,1.5%,-2.8%
O=C(CN1C(=O)NC2(CCCCCC2)C1=O)c1ccc(F)cc1,?,1.3%,nt,-0.4%,16.4%,-2.8%
CCOc1ccc(NC(=O)c2ccc(-c3ccccc3)s2)cc1,nt,nt,2.5%,nt,nt,-6.8%
CCOc1ccccc1CNC(=O)c1cn(-c2ccc(OC)cc2)c(=O)c2ccccc12,nt,nt,nt,nt,nt,9.53µM*
COCc1cc(C)nc(N/N=C/c2ccc(-c3ccc(Cl)cc3[N+](=O)[O-])o2)c1C#N,-7.9%,3.98µM*,-2.5%,0.3%,-1.0%,-10.3%
Cc1ccc(S(N)(=O)=O)cc1NC(=O)/C=C/c1ccc2c(c1)OCO2,0.0%,3.2%,-4.6%,-0.7%,0.9%,23.9µM*
CC(=O)c1c(C)[nH]c(C(=O)N2CCN(S(=O)(=O)c3ccc(C)cc3C)CC2)c1C,?,-7.1%,nt,-0.5%,1.0%,-0.4%
